Screening data from PubChem.
RGS8-Gao = regulators of human RGS8-Galphao interaction; P09471; multiplexed bead flow cytometry, RGS8-Galphao binding; actives lie on both sides; response (percent of control binding), % at 10 µM; hit rate 0.34% among 220,000; AID 1423; in the data active means response below about 60% or above about 140%; inactive means in between;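 further: Galphao activated as the GDP aluminium fluoride complex binding bead-coupled RGS8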
GSH fluor = GSH bead compound fluorescence profile | GSH beads flow cytometry, compound fluorescence 488/530 nm; hits give high values | fluorescence (KMESF) at 10 µM | hit rate 0.25% among 190,000 | AID 1776; in the data active means fluorescence above about 89;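 further: glutathione beads carrying GST-tagged Bcl family fusion proteins plus one bare bead set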
RGS4-Gao reg = modulates binding of RGS4 to human Galphao | Multiplexed bead flow cytometry; actives lie on both sides | binding response (% of control), % at 10 µM | hit rate 0.33% among 220,000 | AID 1415; in the data active means binding response below about 49% or above about 150%; inactive means in between;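 further: fluorescent Galphao activated with aluminum fluoride binding bead-coupled RGS4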
RGS16-Gao HTS = modulates binding between human RGS16 and Galphao. hit rate 0.38% among 220,000. bead-based flow cytometry RGS16-Galphao binding, fluorescence; actives lie on both sides. binding response (% of control), % at 10 µM;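 further: Galphao activated by GDP with aluminum fluoride before binding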
Avidin bead fluor = avidin bead compound fluorescence profile; hit rate 0.38% among 220,000; fluorescence (KMESF) at 10 µM; AID 1775; Avidin beads, compound fluorescence 488/530 nm, flow cytometry; hits give high values; in the data active means fluorescence above about 47
RGS7-Gao = human RGS7-Galphao interaction regulation. P09471. Multiplexed bead flow cytometry, RGS7-Galphao binding; actives lie on both sides. binding response (% of control), % at 10 µM. hit rate 0.35% among 220,000; in the data active means binding response below about 49% or above about 150%;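 further: fluorescent Galphao held in activated GDP-AlF4 state binding bead-coupled RGS7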
RGS-Gao = RGS4-Galphao interaction regulator (human) | multiplexed bead flow cytometry, RGS–Galpha-o binding | hit rate 99% among 1,600 | RGS4–Galpha-o binding response, % at 10 µM | shares compounds with RGS16-Gao HTS;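 further: fluorescently labeled Galpha-o bound to GDP with aluminium fluoride binding biotinylated RGS beads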
Biotin-avidin = counter-screen: compounds disrupting biotin binding to avidin beads. AID 1783. shares compounds with RGS16-Gao HTS. inhibition, % at 10 µM. streptavidin beads, fluorescein-biotin binding, flow cytometry. 1,700 tested, under 10 active;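 active means inhibition above 50%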;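 further: median green fluorescence of gated singlet beads compared with DMSO control wells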
RGS8-Gao confirm = confirmation of regulators of human RGS8-Galphao interaction; shares compounds with RGS16-Gao HTS; binding response (% of control), % at 10 µM; bead-based flow cytometry RGS8-Galphao binding, fluorescence; actives lie on both sides; AID 1836; hit rate 3% among 1,700; in the data active means binding response below about 72% or above about 130%; inactive means in between;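 further: Galphao activated as GDP AlF4 complex before binding bead RGS8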
RGS7-Gao confirm = RGS7-Galphao interaction regulation, single point confirmation; response (percent of control binding), % at 10 µM; hit rate 7.8% among 1,700; bead-based flow cytometry RGS7-Galphao binding; actives lie on both sides; shares compounds with RGS16-Gao HTS; in the data active means response below about 75% or above about 130%; inactive means in between;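 further: fluorescent Galphao activated with GDP and aluminum fluoride binding bead-coupled RGS7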
RGS16-Gao single = confirmation of regulators of human RGS16-Galphao interaction. shares compounds with RGS16-Gao HTS. bead-based flow cytometry, RGS16-Galphao binding; actives lie on both sides. response (% of control binding), % at 10 µM. hit rate 4% among 1,700. AID 1838; in the data active means response below about 74% or above about 130%; inactive means in between;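 further: Galphao activated as the GDP aluminium fluoride complex binding bead-coupled RGS16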
RGS4-Gao confirm = confirmation of regulators of human RGS4-Galphao interaction. shares compounds with RGS16-Gao HTS. RGS4-Galphao binding, multiplexed bead flow cytometry; actives lie on both sides. binding response (% of control), % at 10 µM. hit rate 4% among 1,700. AID 1840; in the data active means binding response below about 74% or above about 130%; inactive means in between
RGS19-Gao conf = confirmation of regulators of human RGS19-Galphao interaction; shares compounds with RGS16-Gao HTS; bead-based flow cytometry RGS19-Galphao binding; actives lie on both sides; response (percent of control binding), % at 10 µM; hit rate 5% among 1,700; in the data active means response below about 50% or above about 160%; inactive means in between
Numbers stand for hits; i = inactive; ? = inconclusive; nt = not tested or not shown; [ ] = another dose, or the depositor's remark. Sampled rows, rich in hits. Any-hit rate of the full collection: about 1.2%. Unless noted, how the calls were made is not given here.

SMILES | RGS8-Gao | GSH fluor | RGS4-Gao reg | RGS16-Gao HTS | Avidin bead fluor | RGS7-Gao | Biotin-avidin | RGS8-Gao confirm | RGS7-Gao confirm | RGS16-Gao single | RGS4-Gao confirm | RGS19-Gao conf | others
CCc1ccc(C(=O)c2cnc3ccc(OC)cc3c2N2CCN(CC)CC2)cc1 | i | i | i | i | i | i | nt | nt | nt | nt | nt | nt
O=C(c1ccc(Cl)cc1[N+](=O)[O-])N1CCc2ccccc2C1 | i | i | i | i | i | i | nt | nt | nt | nt | nt | nt
Cn1c(NCc2cc(Br)ccc2O)nc2ccccc21 | 141.0[activator] | i | i | i | i | i | i | i | 72.4 | i | i | i | RGS-Gao=118.5
CCCOC(=O)c1c(NC(=O)C2CCCO2)sc(C(=O)OC)c1C (stereo not given) | i | i | i | i | i | i | nt | nt | nt | nt | nt | nt
O=C1c2ccccc2NC(c2cn[nH]c2-c2ccccc2)N1O (stereo not given) | i | i | i | i | i | i | nt | nt | nt | nt | nt | nt
CC1CCN(S(=O)(=O)c2ccc(S(=O)(=O)NCc3ccccc3)cc2)CC1 | i | i | i | i | i | i | nt | nt | nt | nt | nt | nt
COc1ccc(C(=O)N2CCN(S(=O)(=O)c3ccc(C)cc3)CC2)cc1S(=O)(=O)N1CCOCC1 | i | nt | i | i | i | ? | nt | nt | nt | nt | nt | nt
CCOC(=O)c1c(C)nc(SCC(N)=O)c(C#N)c1-c1ccccc1 | i | i | i | 181.8[activator] | i | i | i | i | i | i | i | i | RGS-Gao=111.4
NS(=O)(=O)c1cccc(NC(=O)Cc2ccc(Cl)c(Cl)c2)c1 | 148[activator] | i | 156[activator] | i | i | 167[activator] | i | i | i | i | i | i
Cn1c(N2CCCC2)nc2c1c(=O)n(Cc1ccc(Cl)cc1)c(=O)n2C | nt | i | nt | nt | nt | nt | i | i | i | i | i | i
O=C(C[n+]1cccc(CNC(=O)c2ccc(OC(F)F)cc2)c1)Nc1ccc(F)cc1 | i | i | i | 21.3 | i | i | i | i | i | i | i | i | RGS-Gao=116.2
CSCC[C@H](NC(=O)COc1ccc(Cl)cc1)c1nc2ccccc2[nH]1 | i | i | i | 202.9[activator] | i | i | i | i | i | i | i | i | RGS-Gao=111.7
O=C1CS/C(=N/N=C/c2c[nH]c3ccccc23)N1 | i | nt | 155[activator] | 176[activator] | i | ? | i | i | i | i | i | i
C/C(=N\Nc1cccc2cccnc12)c1ccc(C)cc1 | i | i | i | i | i | ? | nt | nt | nt | nt | nt | nt
CCOC(=O)C(C(=O)OCC)C(Nc1ccccc1)c1ccccc1 (stereo not given) | i | i | i | 9.4 | i | i | i | i | i | i | i | i | RGS-Gao=77
COc1ccc(CCCc2nnc(SCC(=O)Nc3nc(C)cs3)n2C)cc1 | i | i | i | i | i | i | nt | nt | nt | nt | nt | nt
NC(=O)COC(=O)c1cc(Cl)cc(Cl)c1N | i | i | i | i | i | i | nt | nt | nt | nt | nt | nt
COc1ccc(N2CCN(C(=O)c3cccc4nc(C)oc34)CC2)cc1 | 15.1 | i | 22.2 | 12.7 | i | 18.5 | i | i | i | i | i | i
COc1ccc(CCNC(=O)COC(=O)C23CC4CC(CC(Br)(C4)C2)C3)cc1 | i | i | i | 14 | i | i | i | i | i | i | i | i | RGS-Gao=91
CCOc1ccc(-c2nnc3ccc(SCC(=O)Nc4cc(C)on4)nn23)cc1 | i | i | i | i | i | i | nt | nt | nt | nt | nt | nt
Cc1ccc(C)c(S(=O)(=O)Nc2ccccc2C(=O)Nc2cc(C)on2)c1 | i | i | i | i | i | i | nt | nt | nt | nt | nt | nt
